PubChem BioAssay (NCI)
About 79,000 compounds went through this panel and 15% of them were active in at least one assay; those are over-represented in the sample as a whole. Activity calls are given as the source filed them. Cut-off read from the data, not from the text of the source: active = growth inhibition above about 70%; inactive = the rest.

Assay: NCI Yeast Anticancer Drug Screen. Data for the mlh1 strain (AID 171);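 note: 0% = growth of vehicle-treated control cultures of the same strain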
Details: S. cerevisiae mlh1 strain growth inhibition, stronger effect = higher value
Method: Growth inhibition of yeast strains with defined genetic alterations is measured as a screen for potential anti-cancer activity. Selected strains with alterations in DNA damage repair or cell cycle control were exposed to compounds and growth inhibition was measured relative to vehicle treated controls. The strain used in this assay is mlh1

With `N#Cc1sc2c(c1OC(=O)c1ccco1)c(=O)n(-c1ccccc1)c(=S)n2-c1ccccc1` the growth inhibition (at 1.2 µM) was -4% (inactive), the growth inhibition (at 3.7 µM) was -2% (inactive) and the growth inhibition (at 11.0 µM) was -2% (inactive). The growth inhibition (at 33.0 µM) was -5% (inactive) and the growth inhibition (at 100.0 µM) was -3% (inactive).
In the case of `CSc1s[s+]c(SC)c1-c1ccccc1`, the growth inhibition (at 1.2 µM) is reported as -35% (inactive), the growth inhibition (at 3.7 µM) is reported as -23% (inactive) and the growth inhibition (at 11.0 µM) is reported as -14% (inactive). For the same compound, the growth inhibition (at 33.0 µM) was 52% (inactive) and the growth inhibition (at 100.0 µM) was 13% (inactive).
With `O=NN(CCCl)C(=O)NC1CCCCC1` the growth inhibition (at 1.2 µM) was 0% (inactive), the growth inhibition (at 3.7 µM) was 1% (inactive) and the growth inhibition (at 11.0 µM) was 8% (inactive). The growth inhibition (at 33.0 µM) was 11% (inactive) and the growth inhibition (at 100.0 µM) was 17% (inactive).
For `C=C(C)[C@@H]1CCc2c(O)c(O)c(=O)cc(C)c2C1`, the growth inhibition (at 1.2 µM) was 25% (inactive), the growth inhibition (at 3.7 µM) was 36% (inactive) and the growth inhibition (at 11.0 µM) was 55% (inactive). For the same compound, the growth inhibition (at 33.0 µM) was 85% (active) and the growth inhibition (at 100.0 µM) was 99% (active).
For `O=S1(=O)c2ccccc2N=C(c2ccccc2Cl)CC1c1ccc(F)cc1` (stereo not given), the growth inhibition (at 1.2 µM) was -17% (inactive), the growth inhibition (at 3.7 µM) was -10% (inactive) and the growth inhibition (at 11.0 µM) was -8% (inactive). The growth inhibition (at 33.0 µM) was 13% (inactive) and the growth inhibition (at 100.0 µM) was 7% (inactive).
With `O=C(CCc1ccccc1)ON1C(=S)C(c2ccccc2)(c2ccccc2)N=C1Sc1ccccc1` the growth inhibition (at 1.2 µM) was 44% (inactive), the growth inhibition (at 3.7 µM) was 50% (inactive) and the growth inhibition (at 11.0 µM) was 51% (inactive). The growth inhibition (at 33.0 µM) was 54% (inactive) and the growth inhibition (at 100.0 µM) was 56% (inactive).
For `NCc1c(O)ccc2ccccc12`, the growth inhibition (at 1.2 µM) was -10% (inactive), the growth inhibition (at 3.7 µM) was -4% (inactive) and the growth inhibition (at 11.0 µM) was 4% (inactive). For the same compound, the growth inhibition (at 33.0 µM) was 96% (active) and the growth inhibition (at 100.0 µM) was 98% (active).
With `CCCCCCCCCCCCCCCCCCNC(=S)/N=C\C1=C(O)c2ccccc2C1=O` the growth inhibition (at 1.2 µM) was -1% (inactive), the growth inhibition (at 3.7 µM) was -1% (inactive) and the growth inhibition (at 11.0 µM) was -3% (inactive). For the same compound, the growth inhibition (at 33.0 µM) was -2% (inactive) and the growth inhibition (at 100.0 µM) was -1% (inactive).
